In all, about 33,000 sequences were measured (“E-score (-0.5 to 0.5)”: median about -0.017, highest 2% from about 0.3 on). Many of the other results were omitted from the sample, so the highest values are more common in it than they were.
molecular target: T1, Sut1 (UniProt P53032); assay: PBM E-score (8-mer binding enrichment) (E-score (-0.5 to 0.5)); higher = stronger / more preferred TF binding; settings: protein concentration: 200 nM; construct: GST-full length
T1 sequence: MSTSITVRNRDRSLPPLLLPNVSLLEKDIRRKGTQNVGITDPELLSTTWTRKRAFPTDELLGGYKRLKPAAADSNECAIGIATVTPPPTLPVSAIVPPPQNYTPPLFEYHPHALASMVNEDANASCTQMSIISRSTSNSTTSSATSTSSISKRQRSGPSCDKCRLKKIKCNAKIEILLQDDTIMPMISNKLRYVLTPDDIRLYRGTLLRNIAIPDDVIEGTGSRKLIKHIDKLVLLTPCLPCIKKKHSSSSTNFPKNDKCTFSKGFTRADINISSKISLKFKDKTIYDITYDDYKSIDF
Protocol: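 Universal 'all 10-mer' protein binding microarrays (Agilent AMADID 015681) probed with GST-tagged S. cerevisiae TFs (full-length or DBD) made by in vitro transcription/translation (PURExpress), about 100-200 nM. Bound TF was detected with fluorescent anti-GST. Each ungapped 8-mer (which stands for itself and its reverse complement) is scored by the PBM enrichment score (E-score), a modified Wilcoxon-Mann-Whitney statistic from -0.5 to +0.5, computed with the Universal PBM Analysis Suite. Scale: above 0.35 generally sequence-specific binding.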

Row | Sequence | PBM E-score
1 | CGATTGAG | -0.0533
2 | GCTTCCGA | 0.303
3 | GCGCGTCA | -0.00075
4 | CCGGAGCA | 0.307
5 | ACCGGAAC | 0.29
6 | CCCGGATA | 0.123
7 | ATGCGGAA | 0.0745
8 | CCGGTCAG | -0.0559
9 | GCTCGGAA | 0.165
10 | ATATAAAC | 0.227
11 | CTCCCTCC | -0.2
12 | AAACAAAC | 0.165
13 | TATACGCA | 0.0114
14 | ATGAATAA | 0.146
15 | ATCACGGG | -0.0946
16 | CAAGATTC | 0.235
17 | CTGCGGAA | -0.0948
18 | AATTTCCG | 0.257
19 | GGCTCATA | -0.0389
20 | GAAGTCTA | 0.0111
21 | ATATATAT | 0.302
22 | CGCTAGTA | 0.101
23 | CAGGAGAA | 0.0231
24 | GCGTTACC | -0.158
25 | AGCTCCGG | 0.466
26 | GAACAGTC | 0.0217

Row | Sequence | PBM E-score
27 | AAATTTAG | 0.254
28 | ATGCACGG | -0.114
29 | TAAAGAAA | 0.301
30 | AATTATAG | 0.257
31 | AATTTCGG | 0.242
32 | ATACAGTG | 0.0667
33 | ATAATAAA | 0.339
34 | ATCGCTGC | -0.111
35 | AGGAGCTC | -0.18
36 | AAGAAGGA | 0.0609
37 | AAAACTGG | 0.149
38 | GAGGACTA | 0.0368
39 | TTCCGGAA | 0.395
40 | CTTAATAA | 0.217
41 | AGACCTCC | -0.207
42 | CGGATAAA | 0.341
43 | ACCCTGGG | -0.279
44 | ACCTGAGA | -0.0623
45 | CGCAACCC | 0.023
46 | CACCCCTC | -0.352
47 | AAAAAACA | 0.313
48 | AGTATATC | 0.12
49 | ACGGACCT | 0.339
50 | AAATATTC | 0.207
51 | ATTCCAAT | 0.161
52 | CAACGGAA | 0.25

Row | Sequence | PBM E-score
53 | GGAAATAA | 0.24
54 | AGACTTTA | -0.111
55 | ACCGAAGA | 0.222
56 | CTGCGTTC | 0.0373
57 | TGTGGCAA | -0.0604
58 | TACACTCA | 0.0601
59 | GCGGACTA | 0.404
60 | GCGCCGGA | 0.196
61 | ATTAAATC | 0.191
62 | ATTCCGGA | 0.42
63 | ATCAATTC | 0.135
64 | ACGGAGAG | 0.247
65 | CAATCTCC | 0.312
66 | TACGGACA | 0.282
67 | ATTTTGTA | 0.318
68 | CGAAAAGC | -0.0121
69 | GTTCCCTA | -0.238
70 | GGGAGTAA | 0.0687
71 | CCCCGGAC | 0.357
72 | CAAAATTC | 0.308
73 | CCGTTCTC | 0.0465
74 | CAACCGGA | 0.338
75 | AATCGGAC | 0.338
76 | CGTAGCCC | -0.274
77 | ATAAACTG | 0.047
78 | CGACGGAA | 0.116

Row | Sequence | PBM E-score
79 | AAAGGGTA | -0.054
80 | CTCTCAGA | -0.139
81 | ATCCCGGG | -0.07
82 | ACGCGGAC | 0.302
83 | TAATGAAA | 0.154
84 | GACCGGAC | 0.364
85 | CTCCGGAC | 0.473
86 | GCAGCACC | 0.0294
87 | CGCGACAG | -0.283
88 | GAAACTCC | 0.345
89 | CGTTCGGA | 0.385
90 | GAATCGGC | 0.0753
91 | CAAAGAAA | 0.115
92 | GAAACAAA | 0.321
93 | CAATATCA | 0.188
94 | GTCACAAC | -0.0323
95 | CATCCGGA | 0.292
96 | AGACTCCT | -0.142
97 | ACCAACAA | 0.299
98 | AAGCTCTC | -0.127
99 | ATCCGGAG | 0.414
100 | GCTTCGGA | 0.324
101 | AACAGAAT | 0.0169
102 | CAAGGCCC | -0.132
103 | CGAGTATA | 0.0489
104 | GCTCGGAC | 0.365

Row | Sequence | PBM E-score
105 | AGTAGTGC | -0.185
106 | TCATTAAA | 0.315
107 | GCCGGCGA | 0.0246
108 | AGCCCGGA | 0.341
109 | ACCCGGAT | -0.107
110 | AGGACTGA | -0.109
111 | ACCGTGAA | 0.00123
112 | CGACATCA | 0.143
113 | CCCCGGCC | -0.173
114 | CGGAGTGC | 0.468
115 | AATACGGA | 0.286
116 | CAAACGGA | 0.302
117 | AACTCGCT | 0.0435
118 | AGACCAAG | 0.186
119 | CAGAGTCA | -0.379
120 | TCTTCTAA | 0.188
121 | AGTTCGGA | 0.352
122 | CGGGGACA | -0.0417
123 | GCGCCTCA | -0.0448
124 | CTGGAGTA | 0.0562
125 | AAAATTTT | 0.236
126 | CAATCGAG | -0.309
127 | CCCGGGAA | -0.03
128 | GAGTTAAA | 0.13
129 | CTATTAAA | 0.0826
130 | ATAATTTA | 0.337

Row | Sequence | PBM E-score
131 | ATCCTCAT | -0.0846
132 | CGACTTTA | 0.166
133 | AGGAGTGA | -0.0299
134 | ACAACTCA | 0.13
135 | AAGCTCCG | 0.455
136 | AGCAAATG | -0.0134
137 | TCTCAGAA | -0.12
138 | AAGCCCTC | -0.213
139 | CCAGTAGA | -0.112
140 | AGCCCGTG | -0.224
141 | ATCTGCAG | 0.0906
142 | ACCAACAT | 0.0524
143 | CGGCCTGC | -0.186
144 | CCGATAAA | 0.343
145 | GGTACGGA | 0.155
146 | GGCAAACA | -0.119
147 | GGTCCGAA | 0.437
148 | GATTTCAA | 0.147
149 | CCGGAAAA | 0.37
150 | CTCCTAAG | -0.111
151 | CAATCAGG | -0.167
152 | TCGGAAAA | 0.372
153 | CGCCGTTA | -0.0973
154 | CACCGAAC | -0.0118
155 | CCCGTCCA | -0.198
156 | ATCCGGGA | 0.0768

Row | Sequence | PBM E-score
157 | ACTACAAC | 0.266
158 | AGCTAGGC | -0.232
159 | ACTGTGTA | 0.0481
160 | ATTGTCCG | 0.359
161 | AATATAGT | 0.244
162 | AACTAGCG | -0.0241
163 | TCTCCAAA | -0.0978
164 | ATCCGCAG | 0.0529
165 | ATTAACAA | 0.199
166 | GTCATAGA | -0.0539
167 | CGGAGAGA | 0.317
168 | TTCATGAA | 0.00239
169 | AACTAACC | 0.336
170 | ATGGACTA | -0.0502
171 | CCATATAG | -0.0893
172 | TAATTTCA | 0.346
173 | GTGATAAA | 0.0786
174 | AAAATTAG | 0.155
175 | CTAACTCC | 0.221
176 | GCGGAACA | -0.11
177 | ACTACAAA | 0.302
178 | GACACCCA | -0.118
179 | GATAGTAC | -0.00235
180 | CAATATGA | 0.181
181 | CTGGTTCA | -0.0784
182 | CTTTTGAA | 0.152

Row | Sequence | PBM E-score
183 | CTTTCGGC | 0.0219
184 | ATCGCAAA | 0.0837
185 | CGAGTAGA | -0.0364
186 | AATCGCCA | -0.0545
187 | AATTTACC | 0.143
188 | CTACAATA | 0.181
189 | AGGAATAC | -3e-05
190 | ATGTTGAA | 0.131
191 | AACTCGGA | 0.341
192 | AATCCTCG | -0.164
193 | ATACGAGG | -0.165
194 | TCCGGAGA | 0.409
195 | AGTCGAAA | 0.115
196 | CCTCCGTC | -0.0539
197 | GCGCAGCA | -0.232
198 | CGATTCCC | -0.0189
199 | CGAGTCCC | 0.014
200 | CTCCGTAA | 0.328
201 | ACCATAAC | 0.0292
202 | CCTCGACA | -0.288
203 | AATATATT | 0.31
204 | AGGACCTC | -0.0609
205 | CGGTCGGA | 0.211
206 | CGGCCACC | -0.0332
207 | GAGGCATA | 0.0426
208 | CTCCGTTA | 0.335

Row | Sequence | PBM E-score
209 | GTAATCGA | 0.0961
210 | ACACTAAG | -0.0951
211 | GGTTATGA | -0.00868
212 | CTTATATA | 0.334
213 | GGTCTCGA | 0.00072
214 | AAACAGTC | -0.179
215 | CAGGTCCC | -0.182
216 | CGGCTCAG | -0.117
217 | CACAAATA | 0.13
218 | TCAAGAAA | 0.316
219 | AGGAGATA | -0.155
220 | AGGCTGTG | -0.0562
221 | ACTCGGTC | -0.072
222 | CTTCCGTA | 0.181
223 | CCCGAGAA | 0.157
224 | ACCTCGGC | 0.0761
225 | AGTGTAGC | -0.123
226 | GGCCCGGA | 0.305
227 | CGCCGAAA | -0.00015
228 | GTACGTCA | -0.0804
